Measurements as given in PubChem BioAssay (NCATS).
Inconclusive results are not listed. Calls of active or inactive are those of the source. The call rests on the fitted dose curve; in most records, active means well fitted curve in the direction sought with a large enough effect; inconclusive means small, poorly fitted or top-dose-only effect, or another doubt; inactive means no such curve, though single readings can be large; an effect the other way counts as inactive or inconclusive.

Tests used:
[1] = qHTS assay for measurement of the activity of small molecule inhibitors on Zika virus induced Caspase-3 activity in human iPSC derived neural progenitor cells (hNPCs) (AID 1224857); further: nearly all actives have a fitted effect of over 65% in size
Summary of the method: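 In medium with heparin 2 ug/ml and cyclopamine 2 uM, hNPCs (350 cells/well) received compound for one hour and then Zika virus at 2 FFU/cell; caspase activity was measured by Caspase-Glo 3/7 luminescence 6 h post-infection.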

[2] = qHTS assay for measurement of the activity of small molecule inhibitors on Zika virus induced Caspase-3 activity in human astrocytoma cells (AID 1224859)
Summary of the method: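 A cell-based luminescent caspase-3/7 assay used SNB-19 cells infected with ZIKV (2 FFU/cell) for 6 h following 1 h compound pretreatment.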

[3] = NS1 protein of Zika virus - qHTS assay to identify small molecule inhibitors in human HEK 293 cells (AID 1347053); further: series mostly up to about 46 µM; nearly all actives have a fitted effect of over 55% in size
Summary of the method: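 In this cell-based screen, HEK 293 cultures received compound for one hour before Zika MR766 at MOI = 0.5. NS1 was quantified 24 hours later by TR-FRET, normalized to virus-free wells and infected wells.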

[4] = qHTS of pediatric cancer cell lines to identify multiple opportunities for drug repurposing: Primary screen for TC32 cells (AID 1347089); further: nearly all actives have a fitted effect of over 60% in size
Summary of the method: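 qHTS, TC32, 48 h drug treatment, CellTiter-Glo luminescence as a proxy for metabolically active cells; primary top concentration 46 µM (MIPE 11-pt, NPC 8-pt); confirmatory 11-pt.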

[5] = qHTS of pediatric cancer cell lines to identify multiple opportunities for drug repurposing: Primary screen for DAOY cells (AID 1347090); further: series mostly up to about 46 µM; nearly all actives have a fitted effect of over 55% in size
Summary of the method: (§1)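 Cell viability, CellTiter-Glo luminescence; 500-1,000 cells/well, 8- or 11-point titration, 48 h compound exposure at 37 degrees C, 5% CO2. Controls: DMSO neutral, bortezomib 2.3 µM final as positive.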

[6] = qHTS of pediatric cancer cell lines to identify multiple opportunities for drug repurposing: Primary screen for SJ-GBM2 cells (AID 1347091)
Summary of the method: as §1

[7] = qHTS of pediatric cancer cell lines to identify multiple opportunities for drug repurposing: Primary screen for A673 cells (AID 1347092); further: nearly all actives have a fitted effect of over 45% in size
Summary of the method: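 Luminescence from CellTiter-Glo, taken after 15 min at room temperature, served as the proxy for metabolically active cells following 48 h treatment. Both potency and efficacy were taken from curves fitted to the titration data.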

[8] = qHTS of pediatric cancer cell lines to identify multiple opportunities for drug repurposing: Primary screen for SK-N-MC cells (AID 1347093); further: series mostly up to about 46 µM
Summary of the method: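 Metabolically active cells were quantified by ATP-dependent luminescence (CellTiter-Glo, 15 min at room temperature) following 48 h treatment. Cells had been plated at 500-1,000 per well and settled for 5 h beforehand.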

[9] = qHTS of pediatric cancer cell lines to identify multiple opportunities for drug repurposing: Primary screen for BT-37 cells (AID 1347094); further: series mostly up to about 57 µM
Summary of the method: (§2)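 Plated cells (500-1,000 per well, growth media) were allowed to settle for 5 hours, treated with compound dilutions for 48 hours, then lysed with CellTiter-Glo for 15 min at room temperature before luminescence reading.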

[10] = qHTS of pediatric cancer cell lines to identify multiple opportunities for drug repurposing: Primary screen for NB-EBc1 cells (AID 1347095)
Summary of the method: as §2

[11] = qHTS of pediatric cancer cell lines to identify multiple opportunities for drug repurposing: Primary screen for U-2 OS cells (AID 1347096); further: nearly all actives have a fitted effect of over 50% in size
Summary of the method: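 Cells (500-1,000/well) rested 5 h, then received compounds for 48 h; metabolically active cells were measured by CellTiter-Glo luminescence. Final concentrations spanned up to 46 µM (MIPE, 11-point) or 0.59 nM-46 µM (NPC, 8-point) in primary screens, 11-point in follow-ups.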

[12] = qHTS of pediatric cancer cell lines to identify multiple opportunities for drug repurposing: Primary screen for Saos-2 cells (AID 1347097); further: nearly all actives have a fitted effect of over 40% in size
Summary of the method: as §2

Measured: Potency

O=C1CC2(CCCC2)CC(=O)N1CCNCC1COc2ccccc2O1 (stereo not given)
inactive: all assays above

COC(=O)c1cc(Cl)c(NC(C)=O)cc1OC
inactive: all assays above

Nc1ncnc2c1ncn2Cc1c(F)cccc1Cl
inactive: all assays above

Cc1ccc2ccc(Cl)cc2n1
not listed: [12]
inactive: all other assays above

CCCCC(CC)CNC(=O)CC(C)OC(=O)CCC(=O)O (stereo not given)
not listed: [12]
inactive: all other assays above

CCCCCN(CCCOC)C(=O)C(CCC(=O)O)NC(=O)c1ccc(Cl)c(Cl)c1 (stereo not given)
inactive: all assays above

CN1CCN(N)CC1
not listed: [12]
inactive: all other assays above

CCN(CC)CC(=O)Oc1ccc(NC(C)=O)cc1
inactive: all assays above

CC(=O)N(CC(=O)N(C)C)c1ccccc1
not listed: [12]
inactive: all other assays above

CNC[C@H](O)[C@@H](O)[C@H](O)[C@H](O)CO
inactive: all assays above

O=C(c1ccco1)N1CCNCC1
not listed: [12]
inactive: all other assays above

CN1Cc2cc(C(=O)N3CCC(C4CCNCC4)CC3)ccc2NC(CC(=O)O)C1=O (stereo not given)
inactive: all assays above

Cc1onc(-c2ccccc2)c1C(=O)Cl
inactive: all assays above

CCCCN(CCCC)C(C(N)=O)c1ccc(OC)cc1 (stereo not given)
inactive: all assays above

Nc1ccc(C(=O)N2CC3CC(CN(Cc4ccccc4)C3)C2)cc1
inactive: all assays above

Oc1cccc2[nH]ccc12
inactive: all assays above

CCCC(CCC)(C(=O)OCC)C(=O)OCC
inactive: all assays above

NS(=O)(=O)c1cc(C(=O)NN2C[C@H]3[C@H]4CCC(C4)[C@H]3C2)ccc1Cl
inactive: all assays above

O=[N+]([O-])c1cncn1CCN1CCOCC1
inactive: all assays above

CCOC(=O)[C@H](CCc1ccccc1)N[C@@H](C)C(=O)N(CC(=O)O)C1Cc2ccccc2C1
inactive: all assays above
